Source: PubChem BioAssay (NCATS)
Results filed as inconclusive are left out. Active and inactive are the calls of the source. The call rests on the fitted dose curve; in most records, active means well fitted cell-killing curve with a large enough effect; inconclusive means small, poorly fitted or top-dose-only effect, or effect the other way; inactive means flat fitted curve, though single readings scatter.

System: Hek293T
Assay: Primary qHTS to identify gynecologic anti-cancer compounds using libraries of approved drugs and bioactive compounds (AID 1345084); further: nearly all actives have a fitted effect of over 55% in size
Settings: Gynecologic cancer cell panel viability, ATPlite luminescence, 48 h, control line for the selectivity index; series mostly up to 57.5 µM
Procedure, shortened: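 Cells, 1,000 per well, were allowed to settle for 16 h at 37 C before compound addition. Five concentrations were tested for 48 h, and viability was read by ATPlite luminescence after 15 min at room temperature.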
Potency means the concentration at half of the fitted maximal effect.

Row | Compound | Potency
1 | CC(C)c1cnn2c(NCc3ccccc3)cc(N[C@@H](CO)[C@H](O)CO)nc12 | 1410 nM (active)
2 | CCOC(=O)C1=C(C)NC2=C(C(=O)CC(C)(C)C2)C1c1ccc(-c2ccccc2)cc1 (stereo not drawn) | 28200 nM (active)
3 | CN1CCN(Cc2ccc(NC(=O)Nc3ccc(Oc4cc(NC(=O)C5CC5)ncn4)cc3)cc2C(F)(F)F)CC1 | 1410 nM (active)
4 | Cc1ccc2nc(NC(=O)CSc3nc4c(c(=O)n3-c3ccccc3)SCC4)sc2c1 | inactive
5 | Cn1c(=O)n(-c2ccc(C(C)(C)C#N)cc2)c2c3cc(-c4cnc5ccccc5c4)ccc3ncc21 | 794 nM (active)
6 | C=CC(=O)Nc1cccc(Oc2nc(Nc3ccc(N4CCN(C)CC4)cc3OC)ncc2Cl)c1 | inactive
7 | Cc1nc(Nc2n[nH]c3c2CN(C(=O)N[C@H](CN(C)C)c2ccccc2)C3(C)C)c2sccc2n1 | 3550 nM (active)
8 | Cc1c(C)n(Cc2ccc(-c3ccccc3C(=O)O)cc2)c2ccc(C(=O)N[C@@H](C)c3ccc([N+](=O)[O-])cc3)cc12 | inactive
9 | CNC(=O)CN1CCC(Oc2cc3c(Nc4cccc(Cl)c4F)ncnc3cc2OC)CC1 | inactive
10 | O=C(CCCCCCC(=O)Nc1ccc([C@H]2O[C@@H](CSc3nc(-c4ccccc4)c(-c4ccccc4)o3)C[C@@H](c3ccc(CO)cc3)O2)cc1)NO | inactive
11 | NC1(Cc2ccc(Cl)cc2)CCN(c2ncnc3[nH]ccc23)CC1 | 10000 nM (active)
12 | Cc1[nH]nc2ccc(-c3cncc(OC[C@@H](N)Cc4ccccc4)c3)cc12 | 1780 nM (active)
13 | Cc1ccc(C(=O)Nc2cccc(C(F)(F)F)c2)cc1-c1ccc2nc(NCCN3CCOCC3)ncc2c1 | inactive
